Laboratory results reported in PubChem BioAssay AID504904 (The Scripps Research Institute Molecular Screening Center, 2011).
This is one part of the list. Active and inactive are the calls of the source. No stated cut-off is given here; in the data, active means activation above about 18%; inactive means the rest.

These molecules were tested against Mu-type opioid receptor (Homo sapiens) + Delta-type opioid receptor (Homo sapiens) (UniProt P35372+P41143) (assay: agonists of MOR-DOR heterodimerization, confirmation, cell-based, luminescence (AID 504904;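 further: 0% = vehicle-treated cells and 100% = reference agonist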)). Details: cells, luminescence complementation, at 9.3 µM, active compounds read high.
Mu-type opioid receptor (Homo sapiens) + Delta-type opioid receptor (Homo sapiens), sequence (P35372 whole entry, looked up): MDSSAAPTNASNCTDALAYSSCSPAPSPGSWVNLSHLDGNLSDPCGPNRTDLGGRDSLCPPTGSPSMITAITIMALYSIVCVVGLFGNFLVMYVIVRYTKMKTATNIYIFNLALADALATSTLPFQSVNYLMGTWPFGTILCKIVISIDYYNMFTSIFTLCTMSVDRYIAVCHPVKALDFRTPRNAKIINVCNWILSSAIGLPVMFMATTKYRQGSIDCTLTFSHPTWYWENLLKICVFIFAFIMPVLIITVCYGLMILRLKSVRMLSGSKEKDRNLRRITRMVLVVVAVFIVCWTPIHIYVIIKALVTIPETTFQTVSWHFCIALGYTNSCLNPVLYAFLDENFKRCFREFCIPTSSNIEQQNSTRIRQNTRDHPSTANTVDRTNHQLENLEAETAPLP
Mu-type opioid receptor (Homo sapiens) + Delta-type opioid receptor (Homo sapiens), sequence (P41143 whole entry, looked up): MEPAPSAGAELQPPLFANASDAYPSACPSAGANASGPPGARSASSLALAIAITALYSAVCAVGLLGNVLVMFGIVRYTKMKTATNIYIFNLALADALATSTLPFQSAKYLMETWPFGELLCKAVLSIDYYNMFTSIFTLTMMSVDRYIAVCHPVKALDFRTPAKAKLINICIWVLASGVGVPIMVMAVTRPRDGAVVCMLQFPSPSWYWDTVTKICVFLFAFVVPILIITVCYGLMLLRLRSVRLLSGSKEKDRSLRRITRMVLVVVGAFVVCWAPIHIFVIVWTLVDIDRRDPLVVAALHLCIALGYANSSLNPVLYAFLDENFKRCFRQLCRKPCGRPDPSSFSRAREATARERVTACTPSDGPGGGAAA

Structure (SMILES)	activation
COC1C(O)C(C)OC(OC2CCC3(C=O)C(CCC4C3CCC3(C)C(C5=CC(=O)OC5)CCC43O)C2)C1O (centres undefined)	51.8% (active)
CCOC(=O)C1(CCc2ccccc2)CCN(Cc2ccco2)CC1	41.4% (active)
C[C@]12CC[C@H](O)C[C@H]1CC[C@@H]1C2CC[C@]2(C)[C@@H](C3=CC(=O)OC3)[C@@H](O)C[C@]12O (some centres undefined)	-3.86% (inactive)
CCC1(C)CC(CCNCc2ccc(N(C)C)cc2)(c2ccc(F)cc2)CCO1 (centres undefined)	137% (active)
